Screening data: PubChem, Broad Institute
aSyn UTR act: Activators via SNCA 5'UTR binding, MLPCN; alpha-synuclein 5'UTR reporter, activators screen; activity score, % (tested at 7.5 µM), hits read low; 300,000 tested, 7.1% active; AID 1814; in the data active = activity score below about -60%
The depositor's hits bear a star. These entries were drawn from the full list.

SMILES | aSyn UTR act
CC(=O)n1cc(N(C(=O)CCl)c2ccc(C)cc2)c2ccccc21 | 89
Cc1cc(C)nc(Sc2ccc3nnnn3n2)n1 | -72*
Cc1ccc(C(=O)Nc2ncccc2O)o1 | -84*
CCOC(=O)c1c(C)oc2c1C(=O)c1ccccc1C2=O | -134*
Cc1cc(O)c(C(=O)/C=C/c2ccccc2)c(=O)o1 | -103*
CCOC(=O)C1CCN(c2ncnc3c2cnn3-c2ccc(Cl)cc2)CC1 | 65
C/C(=N\Nc1ccc(Cl)c(C(=O)O)c1)c1ccc2c(c1)OCO2 | -73*
Cc1cccc(OCC(=O)Nc2cc(C)c(C)cc2O)c1 | -112*
CC(=O)c1ccc(-n2c(CCC(=O)O)ccc2-c2cccs2)cc1 | -99*
NC1=NN=C(c2ccc3c(c2)OCCO3)CS1 | 57
COc1cc2c(cc1OC)C(C)N(C(=O)c1cc(Cl)nc(Cl)c1)CC2 (stereo not given) | -105*
c1ccc(Sc2cccc3ccccc23)c(CNC2=NCCN2)c1 | 61
S=C(NN=C(C1CC1)C1CC1)Nc1ccccc1 | -63*
Cc1ccc(-c2nc3c(=O)n(C)c4ccccc4c3o2)cc1 | -72*
Cc1ccc(C2NC(=O)c3ccccc3N2)s1 (stereo not given) | -168*
Cc1cc(C(=O)Nc2ccccn2)no1 | -104*
O=C(N/N=C/c1ccc(F)cc1)c1sccc1OCc1ccc(F)cc1 | -94*
O=C(N/N=C/c1ccccc1F)NC1CCCCC1 | -130*
O=C(N/N=C/c1ccc2c(c1)OCO2)c1cccc2ccccc12 | -109*
c1ccc(-c2noc(CN3CCOCC3)n2)cc1 | -63*
O=C(NCCc1cnn(-c2ccccc2)c1)c1cc(COc2c(F)cccc2F)on1 | -80*
O=C(Nc1ccccc1C(F)(F)F)c1cc2ncc(CCCl)cn2n1 | -81*
Cc1ccc(C(=O)N/N=C\c2sccc2C)cn1 | -75*
O=C(Nc1ccc(Cl)cc1)N1CCc2ccccc2C1 | -209*
CN(CC(=O)Nc1ccccc1Cl)C(=O)COC(=O)c1nc(Cl)c(Cl)c(Cl)c1Cl | -129*
SMILES | aSyn UTR act
O=C(/C=C/c1ccc2c(c1)OCO2)c1ccccn1 | -140*
O=[N+]([O-])c1ccccc1/C=C/c1ccc2ccccc2n1 | -138*
Cc1cc(NC(=O)c2ccccc2[N+](=O)[O-])ccc1Br | -130*
CN(C(=O)c1cccnc1)c1nnc(-c2ccccn2)s1 | -98*
COc1ccc(NS(=O)(=O)c2ccc(N3CCCC3)c(NC(=S)Nc3cccc(C)c3C)c2)cc1 | -132*
N/N=C(/Cc1nc2ccccc2[nH]1)c1ccc([N+](=O)[O-])cc1 | -75*
Cc1c(/C=C/C(=O)c2ccccc2O)cnn1C | -227*
Cc1csc(NC(=O)c2ccc(COc3ccccc3)o2)n1 | -136*
FC(F)Oc1ccc(NC(=S)N2CCc3ccccc32)cc1 | -133*
Clc1ccc(N/N=C/c2ccncc2)cc1Cl | -221*
CC(C)c1ccc(OCc2ccc(C(=O)N(C)C)o2)cc1 | -171*
CCN(CC)c1ccc(O)c(C=Nc2ccc(C)c(C)c2)c1 | -77*
O=C(/C=C/Nc1cccc(C(F)(F)F)c1)c1ccc(Oc2ncccn2)cc1 | -94*
COc1cc(/C=C/C(=O)c2ccc(Cl)s2)cc(OC)c1O | -164*
O=C1NC(=Nc2ccccc2)/C(=C/c2ccco2)S1 | -65*
Cc1ccc2oc3nc(C)c(C(=O)O)cc3c(=O)c2c1 | -103*
Cc1cc(NC(=O)COc2cccc(C)c2C)no1 | -66*
COc1ccc(C(=O)NOCc2ccccc2)cc1 | -74*
O=C(N/N=C/c1ccc(Cl)cc1)Nc1ccccc1 | -170*
COc1ccc2c(c1)CC/C(=C\C=C\c1ccccc1OC)C2=O | -134*
COc1ccc(-c2c(C)nc3c(-c4ccccn4)cnn3c2N)cc1 | -181*
c1ccc(-n2cnc3cc(NCc4ccco4)ccc32)cc1 | -161*
Clc1ccc(Br)cc1-c1nc(-c2ccncc2)no1 | -188*
Cc1ccnc(N(C(=O)Nc2ccccc2)C2=NCC(C)(C)S2)c1 | -165*
Cc1ccc(C(=O)CC(c2cccs2)S(=O)(=O)c2ccc(C)cc2)cc1 (stereo not given) | -118*
SMILES | aSyn UTR act
COc1ccc(C)c2sc(=NC(=O)c3ccccc3)n(C)c12 | -266*
Cc1cccc(OCC(=O)N2CCC(c3ccccc3)C2)c1 (stereo not given) | -158*
O=C1/C(=C\c2ccc3c(c2)OCO3)CCC/C1=C/c1ccc2c(c1)OCO2 | -93*
C/C(=N/OCc1ccc(Br)cc1)c1ccccn1 | -123*
Cc1cc(NC(=O)Nc2ccc3c(ccn3C)c2)sn1 | -121*
CC(C)n1cnc2cc(NCc3ccco3)ccc21 | -109*
CC(C)c1nc(C#N)c(NN)o1 | -127*
O=C(O)c1ccc(N/N=C/c2ccc(-c3ccccc3)cc2)cc1 | -78*
Cc1cc(O)ccc1Nc1nc2ccccc2nc1Nc1ccc(O)cc1C | -106*
CCN1CCN(Cc2ccc(NC(=O)c3cc(NC(=O)c4cc(-c5ccc(OC)cc5)n[nH]4)cc(OC)c3)cc2C(F)(F)F)CC1 | 106
Cc1c(C)c2ccc(OCC(=O)Nc3cccnc3)c(C)c2oc1=O | -137*
CC(CC(=O)NCc1ccccc1)C1CCCO1 (stereo not given) | -62*
O=C(c1ccccc1)N1CCN2C(=O)c3ccccc3C12c1ccc(Cl)cc1 (stereo not given) | -72*
Cc1cccc2c1-c1sc(C(=O)Nc3nccs3)cc1CO2 | -213*
Cc1ccc(C(=O)C2Oc3ccccc3C3CC(c4ccc(C)cc4)=NN23)cc1 (stereo not given) | -82*
COc1cccc2c1OC1(C)CC2NC(=O)N1c1cccc(C(=O)Nc2ccc3c(c2)OCCO3)c1 (stereo not given) | -67*
COc1ccc(CNC(=O)C2COc3ccccc3O2)cc1 (stereo not given) | -62*
COCCNc1c(-c2cc3ccc(C)c(C)c3[nH]c2=O)nc2ccccn12 | -153*
Cc1cccc(C)c1OCC(O)CN(Cc1ccccc1O)C1CCCCC1 (stereo not given) | 62
C/C(=N\Nc1nc2ccc(Cl)cc2o1)c1ccccc1 | -66*
O=C(COc1ccccc1)Nc1cccc(-c2nnc(-c3ccccc3)o2)c1 | -64*
COc1ccc2c(C(=O)CN3CCSCC3)c[nH]c2c1 | -63*
C/C(=N\NC(=O)COc1ccccc1F)c1cc2ccccc2o1 | -133*
Cc1cccc(NC(=S)NC(=O)c2ccc(Br)o2)c1C | -74*
Cc1[nH]c2ccccc2c1/C=C/c1nc2ccccc2c(=O)[nH]1 | -98*
SMILES | aSyn UTR act
COc1ccc(NC(=S)Nc2ccc3nccnc3c2)cc1 | -227*
C=CCNC(=O)c1ccc2nc(Cc3ccc(OC)cc3)oc2c1 | -139*
CC(=O)c1sc(NC(=O)c2cnc(Cl)c(Cl)c2)nc1C | -128*
O=C(Nc1ccn(Cc2ccc(Cl)cc2)n1)c1ccc2c(c1)OCO2 | -70*
CCCCC(=O)Nc1ccc2c(c1)nc1n2CCOC1 | -77*
O=C(O)c1ccccc1N/N=C\c1ccnc2ccccc12 | 76
O=C1NC(=Nc2ccc3ccccc3c2)S/C1=C/c1ccco1 | -91*
COc1cc(C=O)ccc1OCCSc1ccc(Cl)cc1 | -87*
O=C(Nc1nc2ccccc2s1)c1cccc(N2C(=O)CCC2=O)c1 | -82*
O=C(Nc1nc(-c2cccs2)cs1)c1ccc(Cl)s1 | -146*
COCCCNc1oc(/C=C/c2ccccc2)nc1C#N | -114*
CCN(CC)C(=O)c1ccc2nc3ccccc3nc2c1 | 50
